# Where a name gives a salt, the structure may show the parent alone. ± gives the standard deviation of the averaged measurements.
# Columns and labels:
# [1] = tested on: Saccharomyces cerevisiae BY4741 SeMeCo community; experiment: mean cell size (pixel area) (pixels); higher = larger cells; conditions: 10 µM; 24 h; SM minimal medium
# How it was run: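 Mean cell pixel area per well was measured in a four-plasmid fluorescent community of Saccharomyces cerevisiae BY4741, where every plasmid complements one auxotrophy and carries a fluorescent marker. Cells from an overnight preculture at OD600 = 1.0 were diluted to OD600 = 0.3 and dispensed at 70 µl into 384-well plates acoustically predosed with drug to a final 10 µM in SM medium. Incubation lasted 24 h, followed by paraformaldehyde fixation, automated confocal imaging and analysis in Harmony. Reported figures are averaged over 3 replicates. Same SeMeCo high-content imaging drug screen: Selleck FDA-approved drugs at 10 µM, 24 h in SM medium, 384-well plates, 3 replicates.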
# [2] = tested on: Saccharomyces cerevisiae BY4741 SeMeCo community; experiment: z-score of subpopulation abundance vs DMSO median, subpopulation auxotrophic for M; higher = larger share of this subpopulation than in DMSO controls; conditions: 10 µM; 24 h; SM minimal medium; subpopulation (auxotrophy): M
# How it was run: (§1)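 Cells of a Saccharomyces cerevisiae BY4741 community, carrying four plasmids that each restored one auxotrophy and encoded a distinct fluorescent protein, were pre-grown overnight to OD600 1.0 and diluted to 0.3. A 70 µl volume was added to 384-well plates acoustically predosed with library drugs (10 µM final) and grown 24 h in minimal SM medium. After paraformaldehyde fixation, automated confocal microscopy was used, with single-auxotroph fluorescent strains for thresholds and autofluorescence correction. The abundance of each subpopulation was scored as a z-score against the vehicle-well median.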
# [3] = tested on: Saccharomyces cerevisiae BY4741 SeMeCo community; experiment: z-score of subpopulation abundance vs DMSO median, subpopulation auxotrophic for L; higher = larger share of this subpopulation than in DMSO controls; conditions: 10 µM; 24 h; SM minimal medium; subpopulation (auxotrophy): L
# How it was run: as §1
# [4] = tested on: Saccharomyces cerevisiae BY4741 SeMeCo community; experiment: z-score of subpopulation abundance vs DMSO median, subpopulation auxotrophic for U; higher = larger share of this subpopulation than in DMSO controls; conditions: 10 µM; 24 h; SM minimal medium; subpopulation (auxotrophy): U
# How it was run: as §1
# [5] = tested on: Saccharomyces cerevisiae BY4741 SeMeCo community; experiment: z-score of subpopulation abundance vs DMSO median, subpopulation auxotrophic for H; higher = larger share of this subpopulation than in DMSO controls; conditions: 10 µM; 24 h; SM minimal medium; subpopulation (auxotrophy): H
# How it was run: as §1
# [6] = tested on: Saccharomyces cerevisiae BY4741 SeMeCo community; experiment: z-score of subpopulation abundance vs DMSO median, subpopulation auxotrophic for LU; higher = larger share of this subpopulation than in DMSO controls; conditions: 10 µM; 24 h; SM minimal medium; subpopulation (auxotrophy): LU
# How it was run: as §1
# [7] = tested on: Saccharomyces cerevisiae BY4741 SeMeCo community; experiment: z-score of subpopulation abundance vs DMSO median, subpopulation auxotrophic for LM; higher = larger share of this subpopulation than in DMSO controls; conditions: 10 µM; 24 h; SM minimal medium; subpopulation (auxotrophy): LM
# How it was run: as §1
# [8] = tested on: Saccharomyces cerevisiae BY4741 SeMeCo community; experiment: z-score of subpopulation abundance vs DMSO median, subpopulation auxotrophic for HU; higher = larger share of this subpopulation than in DMSO controls; conditions: 10 µM; 24 h; SM minimal medium; subpopulation (auxotrophy): HU
# How it was run: as §1
# [9] = tested on: Saccharomyces cerevisiae BY4741 SeMeCo community; experiment: z-score of subpopulation abundance vs DMSO median, subpopulation auxotrophic for HL; higher = larger share of this subpopulation than in DMSO controls; conditions: 10 µM; 24 h; SM minimal medium; subpopulation (auxotrophy): HL
# How it was run: as §1
# [10] = tested on: Saccharomyces cerevisiae BY4741 SeMeCo community; experiment: z-score of subpopulation abundance vs DMSO median, subpopulation auxotrophic for HLU; higher = larger share of this subpopulation than in DMSO controls; conditions: 10 µM; 24 h; SM minimal medium; subpopulation (auxotrophy): HLU
# How it was run: as §1
# [11] = tested on: Saccharomyces cerevisiae BY4741 SeMeCo community; experiment: z-score of subpopulation abundance vs DMSO median, subpopulation auxotrophic for HLM; higher = larger share of this subpopulation than in DMSO controls; conditions: 10 µM; 24 h; SM minimal medium; subpopulation (auxotrophy): HLM
# How it was run: as §1
# [12] = tested on: Saccharomyces cerevisiae BY4741 SeMeCo community; experiment: z-score of subpopulation abundance vs DMSO median, subpopulation auxotrophic for HUM; higher = larger share of this subpopulation than in DMSO controls; conditions: 10 µM; 24 h; SM minimal medium; subpopulation (auxotrophy): HUM
# How it was run: as §1
# [13] = tested on: Saccharomyces cerevisiae BY4741 SeMeCo community; experiment: z-score of subpopulation abundance vs DMSO median, subpopulation auxotrophic for LUM; higher = larger share of this subpopulation than in DMSO controls; conditions: 10 µM; 24 h; SM minimal medium; subpopulation (auxotrophy): LUM
# How it was run: as §1
# [14] = tested on: Saccharomyces cerevisiae BY4741 SeMeCo community; experiment: z-score of subpopulation abundance vs DMSO median, subpopulation auxotrophic for HLUM; higher = larger share of this subpopulation than in DMSO controls; conditions: 10 µM; 24 h; SM minimal medium; subpopulation (auxotrophy): HLUM
# How it was run: as §1
# [15] = tested on: Saccharomyces cerevisiae BY4741 SeMeCo community; experiment: z-score of prototroph abundance vs DMSO median; higher = larger share of this subpopulation than in DMSO controls; conditions: 10 µM; 24 h; SM minimal medium; subpopulation (auxotrophy): Prototroph
# How it was run: as §1
# [16] = tested on: Saccharomyces cerevisiae BY4741 SeMeCo community; experiment: z-score of subpopulation abundance vs DMSO median, subpopulation auxotrophic for UM; higher = larger share of this subpopulation than in DMSO controls; conditions: 10 µM; 24 h; SM minimal medium; subpopulation (auxotrophy): UM
# How it was run: as §1
# [17] = tested on: Saccharomyces cerevisiae BY4741 SeMeCo community; experiment: z-score of subpopulation abundance vs DMSO median, subpopulation auxotrophic for HM; higher = larger share of this subpopulation than in DMSO controls; conditions: 10 µM; 24 h; SM minimal medium; subpopulation (auxotrophy): HM
# How it was run: as §1
Compound,mean cell size [1],z-score of subpopulation abundance [2],z-score of subpopulation abundance [3],z-score of subpopulation abundance [4],z-score of subpopulation abundance [5],z-score of subpopulation abundance [6],z-score of subpopulation abundance [7],z-score of subpopulation abundance [8],z-score of subpopulation abundance [9],z-score of subpopulation abundance [10],z-score of subpopulation abundance [11],z-score of subpopulation abundance [12],z-score of subpopulation abundance [13],z-score of subpopulation abundance [14],z-score of prototroph abundance [15],z-score of subpopulation abundance [16],z-score of subpopulation abundance [17]
COc1ncnc(NS(=O)(=O)c2ccc(N)cc2)c1OC [Sulfadoxine],12.47 ± 0.085,-0.15,-0.42,1.05,-0.14,0.85,-0.89,0.53,0.34,0.31,0.02,1.04,-0.34,0.32,,,
OC1(c2ccc(Cl)c(C(F)(F)F)c2)CCN(CCCC(c2ccc(F)cc2)c2ccc(F)cc2)CC1 [Penfluridol],11.65 ± 0.089,1.3,0.81,-0.01,0.09,0.13,2.64,0.66,0.46,0.93,0.92,0.44,2.56,,-1.64,2.69,
O=C(Nc1c(Cl)cncc1Cl)c1ccc(OC(F)F)c(OCC2CC2)c1 [Roflumilast],12.4 ± 0.14,0.29,-0.2,0.07,-0.65,0.34,-0.1,0.22,-0.5,-0.37,-0.77,-0.17,,-0.84,0.36,0.24,
Cc1nccn1CC1CCc2c(c3ccccc3n2C)C1=O (configuration not stated) [Ondansetron HCl],12.4 ± 0.2,-1.05,-0.44,,-0.7,-0.06,-0.49,-0.51,-0.77,-0.69,-0.71,-0.03,,-0.89,,0.08,
C[C@]12CC[C@@H]3c4ccc(OS(=O)(=O)O)cc4CC[C@H]3[C@@H]1CCC2=O [Estropipate],12.21 ± 0.12,0.08,-0.9,-0.01,-0.96,-0.6,-0.33,,-0.81,-0.73,-0.64,-0.32,-0.11,,0.59,0.16,-0.81
Cc1c(OCC(F)(F)F)ccnc1C[S+]([O-])c1nc2ccccc2[nH]1 (configuration not stated) [Lansoprazole],12.5 ± 0.14,-0.85,1.12,-0.71,1.84,-0.54,1.16,,2.01,0.76,0.03,-0.3,1.02,1.37,-0.04,-1.1,
O=c1[nH]cnc2c1ncn2[C@@H]1O[C@H](CO)[C@@H](O)[C@H]1O [Isoprinosine],12 ± 0.19,-0.21,-0.33,-0.71,,-1.21,0,-0.35,-0.64,-0.46,-0.33,-0.24,-0.5,,0.72,,
COc1ccc2c(c1)c(CC(=O)OCC(=O)O)c(C)n2C(=O)c1ccc(Cl)cc1 [Acemetacin],12.45 ± 0.094,0.01,-1.06,,0.66,0.16,-0.54,0.77,0.11,-0.64,-0.3,0.69,-0.15,-0.61,-0.16,0.2,
CN[C@@H]1[C@@H](O)[C@@H](O[C@@H]2[C@@H](O)[C@H](O[C@H]3O[C@H](CN)[C@@H](O)[C@H](O)[C@H]3O)[C@@H](N)C[C@H]2NC(=O)[C@@H](O)CN)OC[C@]1(C)O [Isepamicin Sulphate],12.1 ± 0.21,0,-1.49,1.4,,-0.44,-0.22,1.15,-1.07,-0.42,-0.7,0.82,0.03,-0.09,-0.32,1.19,
CC(C)c1nc(N(C)S(C)(=O)=O)nc(-c2ccc(F)cc2)c1/C=C/[C@@H](O)C[C@@H](O)CC(=O)O [Rosuvastatin Calcium],11.6 ± 0.2,-1.93,0.29,0.59,0.06,1.26,-1.44,2.1,0.38,1.41,3.96,2.14,1.01,,-1.23,,
N=C(N)NS(=O)(=O)c1ccc(N)cc1 [Sulfaguanidine],12.3 ± 0.36,0,-0.1,-0.5,-0.42,-0.67,-0.87,-0.96,-0.4,-0.69,-1.22,-1.13,-0.49,-1.13,1.31,-0.62,
O=C1CCc2ccc(OCCCCN3CCN(c4cccc(Cl)c4Cl)CC3)cc2N1 [Aripiprazole],12.3 ± 0.16,0.38,1.13,0.55,,0.61,1.05,,1.38,1.16,0.77,0.36,1.32,0.56,,0.58,
C[C@]12CCC(=O)C=C1[C@@H]1C[C@@H]1[C@H]1[C@@H]3[C@@H]4C[C@@H]4[C@@]4(CCC(=O)O4)[C@@]3(C)CC[C@@H]12 [Drospirenone],12.53 ± 0.089,0.59,-0.08,-0.17,-0.17,0.11,1.26,,0.14,0.26,0.31,-0.41,0.85,,-0.22,-0.14,0.03
O=c1ccc2cc(O)c(O)cc2o1 [Esculetin],12.7 ± 0.16,5.32,1.75,-7.81,,-7.32,3.28,-7.17,2.44,-3.44,1.67,-4.69,-3.61,-0.38,,-8.53,
N#Cc1ccc(Oc2ccc3c(c2)COB3O)cc1 [Crisaborole (AN2728)],12.3 ± 0.19,-1.21,2.57,0.49,7.63,4.21,2.61,3.15,5.69,6.18,3.78,1.2,,5.38,-3.53,-0.21,

# Source: the supplement of paper PMC8975748
